Measurements taken from PubChem BioAssay AID1159580 (chemical genetic matrix, 2015).
About 2,000 (36%) of roughly 5,500 compounds were called active. Roughly 18% stayed inconclusive and do not appear here. Cut-off read from the data, not from the text of the source: active = normalized growth mostly below about 0.91 (no sharp cut-off); inconclusive = no clear call, values can overlap the other calls; inactive = mostly above about 0.92. The list shows a part of the results.

Test: chemical genetic growth profiling, strain panel (AID 1159580);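 note: tested at 20 µM; growth read once vehicle control cultures reached saturation at 30 °C; 1 = growth at the plate median or of vehicle wells; lower values mean less growth of the strain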
Conditions: S. cerevisiae deletion strains, growth OD

Measured: normalized growth

O=C(NCc1ccc2c(c1)OCO2)c1cc2ccccc2s1
active: locus YAR019C, strain CDC15, stronger effect = lower value 0.858 | locus YBL105C, strain PKC1, stronger effect = lower value 0.867 | locus YBR135W, strain CKS1, stronger effect = lower value 0.87 | locus YBR136W, strain MEC1, stronger effect = lower value 0.866 | locus YBR160W, strain CDC28, stronger effect = lower value 0.873 | locus YDL017W, strain CDC7, stronger effect = lower value 0.877 | locus YDL108W, strain KIN28, stronger effect = lower value 0.888 | locus YDL132W, strain cdc53, stronger effect = lower value 0.851 | locus YDL214C, strain PRR2, stronger effect = lower value 0.58 | locus YDR054C, strain cdc34, stronger effect = lower value 0.648 | locus YDR226W, strain ADK1, stronger effect = lower value 0.874 | locus YDR477W, strain SNF1, stronger effect = lower value 0.422 | locus YER123W, strain YCK3, stronger effect = lower value 0.396 | locus YER133W, strain GLC7, stronger effect = lower value 0.298 | locus YFL009W, strain cdc4, stronger effect = lower value 0.858 | locus YFL029C, strain CAK1, stronger effect = lower value 0.852 | locus YFR003C, strain YPI1, stronger effect = lower value 0.872 | locus YFR019W, strain FAB1, stronger effect = lower value 0.625 | locus YFR028C, strain CDC14, stronger effect = lower value 0.864 | locus YGR040W, strain KSS1, stronger effect = lower value 0.459 | locus YGR052W, strain FMP48, stronger effect = lower value 0.406 | locus YGR092W, strain DBF2, stronger effect = lower value 0.3 | locus YHR030C, strain SLT2, stronger effect = lower value 0.14 | locus YHR079C, strain IRE1, stronger effect = lower value 0.178 | locus YHR082C, strain KSP1, stronger effect = lower value 0.571 | locus YIL147C, strain SLN1, stronger effect = lower value 0.871 | locus YJL095W, strain BCK1, stronger effect = lower value 0.144 | locus YJL157C, strain FAR1, stronger effect = lower value 0.622 | locus YJR016C, strain ILV3, stronger effect = lower value 0.87 | locus YJR066W, strain TOR1 (second series), stronger effect = lower value 0.155 | locus YJR066W, strain TOR1, stronger effect = lower value 0.432 | locus YKL048C, strain ELM1, stronger effect = lower value 0.443 | locus YKL067W, strain YNK1, stronger effect = lower value 0.675 | locus YKL101W, strain HSL1, stronger effect = lower value 0.573 | locus YKL193C, strain SDS22, stronger effect = lower value 0.882 | locus YKL203C, strain TOR2, stronger effect = lower value 0.258 | locus YLR113W, strain HOG1, stronger effect = lower value 0.626 | locus YLR133W, strain CKI1, stronger effect = lower value 0.675 | locus YLR403W, strain SFP1, stronger effect = lower value 0.583 | locus YML070W, strain DAK1, stronger effect = lower value 0.54 | locus YMR001C, strain CDC5, stronger effect = lower value 0.837 | locus YMR205C, strain PFK2 (second series), stronger effect = lower value 0.692 | locus YMR277W, strain FCP1, stronger effect = lower value 0.829 | locus YNL006W, strain LST8, stronger effect = lower value 0.849 | locus YNL020C, strain ARK1, stronger effect = lower value 0.663 | locus YNL161W, strain CBK1, stronger effect = lower value 0.868 | locus YNL183C, strain NPR1, stronger effect = lower value 0.322 | locus YNL207W, strain RIO2, stronger effect = lower value 0.822 | locus YNL222W, strain SSU72, stronger effect = lower value 0.853 | locus YNL307C, strain MCK1 (second series), stronger effect = lower value 0.205 | locus YOL078W, strain AVO1, stronger effect = lower value 0.842 | locus YOL136C, strain PFK27, stronger effect = lower value 0.429 | locus YOR061W, strain CKA2, stronger effect = lower value 0.589 | locus YOR119C, strain RIO1, stronger effect = lower value 0.273 | locus YOR231W, strain MKK1, stronger effect = lower value 0.369 | locus YOR329C, strain SCD5, stronger effect = lower value 0.856 | locus YPL031C, strain PHO85, stronger effect = lower value 0.392 | locus YPL153C, strain RAD53, stronger effect = lower value 0.224 | locus YPL204W, strain HRR25, stronger effect = lower value 0.3 | locus YPL209C, strain IPL1, stronger effect = lower value 0.868 | locus YPL256C, strain CLN2, stronger effect = lower value 0.558 | locus YPR025C, strain CCL1, stronger effect = lower value 0.863 | locus YPR106W, strain ISR1, stronger effect = lower value 0.882 | locus YPR111W, strain DBF20, stronger effect = lower value 0.868 | strain NNK1, stronger effect = lower value 0.835 | strain TSCII, stronger effect = lower value 0.799
inactive: locus YDL028C, strain MPS1, stronger effect = lower value 0.9 | locus YDL101C, strain DUN1, stronger effect = lower value 0.912 | locus YDR052C, strain DBF4, stronger effect = lower value 0.933 | locus YHR205W, strain SCH9, stronger effect = lower value 0.678 | locus YJL128C, strain PBS2, stronger effect = lower value 0.854
